Inconclusive results are not listed. Entries that show only a call come without a potency. Activity calls are given as the source filed them. Calls follow the shape of the dose curve; as a rule, active = well fitted inhibition curve with a large enough effect in the repeat runs; inconclusive = weak or mixed curves; inactive = flat fitted curve, though single readings scatter.
The compounds below were run against Cytochrome P450 2D6 (Homo sapiens) (UniProt P10635) (assay: Cytochrome P450 family 2 subfamily D member 6 (CYP2D6) small molecule antagonists: luciferase biochemical (cell-free) qHTS assay (AID 1645840; also: nearly all actives have a fitted effect of over 55% in size)). Settings: P450-Glo CYP2D6 enzyme, luciferin luminescence, 1 h; series mostly up to 57.4 µM.
Chain of Cytochrome P450 2D6 (Homo sapiens) (P10635 whole entry, looked up): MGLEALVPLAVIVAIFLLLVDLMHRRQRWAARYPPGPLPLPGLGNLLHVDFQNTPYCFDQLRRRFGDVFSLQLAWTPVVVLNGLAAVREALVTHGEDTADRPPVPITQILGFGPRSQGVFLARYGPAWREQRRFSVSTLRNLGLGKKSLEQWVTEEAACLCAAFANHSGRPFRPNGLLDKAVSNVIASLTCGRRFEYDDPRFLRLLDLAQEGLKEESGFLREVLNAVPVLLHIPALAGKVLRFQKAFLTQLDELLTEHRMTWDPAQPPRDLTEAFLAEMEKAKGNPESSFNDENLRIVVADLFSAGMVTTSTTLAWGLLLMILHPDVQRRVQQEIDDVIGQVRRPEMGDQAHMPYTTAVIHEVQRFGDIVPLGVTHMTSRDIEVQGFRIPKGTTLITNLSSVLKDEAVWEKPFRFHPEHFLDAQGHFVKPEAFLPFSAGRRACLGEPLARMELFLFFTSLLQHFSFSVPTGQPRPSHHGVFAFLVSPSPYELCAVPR
Protocol: National Center for Advancing Translational Sciences [NCATS] Assay Overview: Cytochrome P450 (CYP) enzymes are membrane-bound hemeproteins that play a key role in metabolism of drugs and xenobiotics. Assaying the effect of chemicals on CYP isozymes is useful to minimize the adverse drug reactions and toxicities in drug development process. Chemical compounds were tested for their effect on CYP enzyme activities by using P450-Glo (TM) screening systems (Promega Corporation, Madison, WI). These systems provide a luminescent method containing proluciferin substrates and are converted to luciferin products by CYP isozymes. The luciferin products formed are detected with a luciferin detection reagent, and the amount of light produced is proportional to CYP activity. P450-Glo (TM) CYP2D6 screening system (Catalog. No. V9890) was used to detect the compounds that interfere in CYP2D6 activity.
Assay Protocol Summary: Two ul of enzyme-substrate mix was dispensed into medium binding white/solid 1536-well plates (Greiner Bio-One North America Inc., Monroe, NC) using a Flying Reagent Dispenser (FRD, Aurora Discovery, San Diego, CA). […] The assay plates were incubated at room temperature for 10 min. Then 2 ul of NADPH regeneration solution was added to each well of the assay plates using an FRD and incubated at room temperature for 1 h. The reaction was stopped by adding 4 ul of detection reagent using an FRD and after 20 min incubation at room temperature, the luminescence signal was measured using a ViewLux plate reader (Perkin Elmer, Shelton, CT). Data were expressed as relative luminescence units.
For `FC(F)(F)c1ccc(N2CCNCC2)nc1Cl`, the Potency was 15.1 µM (active). With `Cc1ccccc1CN1CCC(N2CCC(n3c(=O)[nH]c4ccccc43)CC2)CC1` the Potency was 12 µM (active). In the case of `CC(C)[C@H](NC(=O)c1nn(Cc2ccc(F)cc2)c2ccccc12)C(N)=O`, the Potency is reported as 16.9 µM (active). `CN1C(=O)C(Cc2ccc3ccccc3c2)N=C(c2ccc(O)cc2)c2cc(Cl)ccc21` (stereo not given) was tested, and the Potency was 10.7 µM (active). With `CN1C(=O)[C@@H](Cc2c[nH]c3ccccc23)N=C(c2ccccc2F)c2ccccc21` the Potency was 9.52 µM (active). In the case of `Cc1c(Cl)c(OCC(=O)N2CCN(C)CC2)nc2sc(C(=O)NC3CC3)c(N)c12`, the Potency is reported as “inactive”. With `C1=C(c2cnc[nH]2)c2ccsc2CC1` the Potency was 12 µM (active). `C[C@H]1CN(Cc2ccc(CC(=O)N3CCC(Nc4cccc(F)c4)CC3)cc2)CCN1` was tested, and the Potency was 12 µM (active). For `C[C@@H](CN1CCC(n2c(=O)[nH]c3cc(Br)ccc32)CC1)NC(=O)[C@@H]1C[C@H]1c1ccccc1`, the Potency was 13.5 µM (active). For `CC(=O)N1N=C(c2ccc(N)cc2)c2cc3c(cc2C[C@H]1C)OCO3`, the Potency was “inactive”. `COc1ccsc1CNCC[C@@]1(c2ccccn2)CCOC2(CCCC2)C1` was tested, and the Potency was “inactive”. With `NC(=O)c1ncn2c1CN=C(c1ccccc1Br)c1cc(F)ccc1-2` the Potency was “inactive”. For `c1ccc([C@@H]2C[C@H]2NC2CCNCC2)cc1`, the Potency was 10.7 µM (active). In the case of `NC(=O)[C@@H](CC1CC1)[C@@H](CCC(F)(F)F)C(=O)N[C@H]1N=C(c2ccccc2)c2cccc(F)c2NC1=O`, the Potency is reported as “inactive”. For `CCCCCn1cc(C(=O)Oc2cccc3cccnc23)c2ccccc21`, the Potency was “inactive”. For `CCOC(=O)C1(CCc2ccccc2)CCN(Cc2ccc(NC(C)=O)cc2)CC1`, the Potency was 2.13 µM (active). With `O=C1CN=C(c2cccc(Br)c2)c2oc3ccccc3c2N1` the Potency was “inactive”. In the case of `COc1ccc2[nH]c(-c3ccccc3)c(CCN(C)C)c2c1`, the Potency is reported as 2.13 µM (active). With `Cc1sc2c(c1C)C(c1ccc(Cl)cc1)=NC(CC(=O)Nc1ccc(O)cc1)c1nnc(C)n1-2` (stereo not given) the Potency was “inactive”. With `COc1ccc2c(c1)c(CCN(C)C)cn2S(=O)(=O)c1ccccc1` the Potency was 1.51 µM (active). `O=C(CC1NCCC[C@H]1O)Cn1cnc2cc(Br)c(Cl)cc2c1=O` (stereo not given in full) was tested, and the Potency was “inactive”. In the case of `CCCCCn1cc(C(=O)Cc2ccccc2OC)c2ccccc21`, the Potency is reported as “inactive”. For `CN1C[C@@H]2CN(c3ccc(-c4ccccc4)nn3)C[C@@H]2C1`, the Potency was “inactive”. For `CCCN(CCC)[C@@H]1CCc2ccc3[nH]c(C#N)cc3c2C1`, the Potency was 0.338 µM (active). `COc1cc(N2CCN(C)CC2)ccc1N` was tested, and the Potency was “inactive”. For `Cc1ccc(-n2nccn2)c(C(=O)N2CCN(c3nc4cc(Cl)ccc4o3)CCC2C)c1` (stereo not given), the Potency was 16.9 µM (active). For `Cc1ccc(Cn2nc(C(=O)N[C@@H]3C(C)(C)[C@@H]4CC[C@@]3(C)C4)cc2-c2ccc(Cl)c(C)c2)cc1`, the Potency was “inactive”. In the case of `NCCCCCNC1(c2ccccc2)CCCCC1`, the Potency is reported as 2.13 µM (active). With `N#Cc1ccccc1-c1cc(-c2ccccn2)cn(-c2ccccc2)c1=O` the Potency was “inactive”. `CCCCNC(C)(C)[P+](=O)O` was tested, and the Potency was “inactive”. With `CN1C(=O)CN=C(c2ccccc2Cl)c2cc(Cl)ccc21` the Potency was “inactive”. For `C[C@H](Nc1ncnc2nc[nH]c12)c1nc2ccc(F)cc2c(=O)n1-c1ccccc1`, the Potency was 15.1 µM (active). With `CC(=O)NCCCOc1ccc(C(=O)N2CCC(N3C(=O)CCc4ccccc43)CC2)cc1` the Potency was “inactive”. In the case of `Cc1c(N2C(=O)[C@@H]3[C@H](O)CCN3C2=O)ccc(C#N)c1Cl`, the Potency is reported as “inactive”. With `N#Cc1cn([C@@H]2O[C@H](CO)[C@H](O)[C@@H]2O)c2ncnc(N)c12` the Potency was “inactive”. For `CCCCn1cc(C(=O)c2cccc3ccccc23)c2ccccc21`, the Potency was “inactive”. For `Cc1cccc(NC(=O)NC2N=C(c3ccccc3)c3ccccc3N(CC(=O)c3ccccc3C)C2=O)c1` (stereo not given), the Potency was “inactive”. For `CC1(C)C(=O)N(c2ccc(C#N)c(C(F)(F)F)c2)C(=S)N1c1ccc(C(N)=O)c(F)c1`, the Potency was “inactive”. `CN(C(=O)C(c1ccccc1)c1ccccc1)[C@H](CN1CC[C@H](O)C1)c1ccccc1` was tested, and the Potency was 0.122 µM (active). For `CCCCN1[C@@H]2CC[C@H]1CC(OC(c1ccc(F)cc1)c1ccc(F)cc1)C2` (stereo not given in full), the Potency was 0.169 µM (active).

Reference: PubChem BioAssay (NCATS)
Potency is read from the fitted curve at half-maximal effect.
